Screens from PubChem.
Hits are enriched below; roughly 2.9% of the tested compounds scored in any of these assays.
Vif imaging – HIV Vif inhibition | HEK293T cells, Vif self-association by quenched fluorescence, imaging, 24 h | inhibition, % at 7.49 µM | hit rate 0.35% among 340,000 | AID 602346; in the data active = inhibition above about 50%, passing the limit was not always enough
MITF TRPM1 HTS – increases MITF-driven TRPM1 promoter luciferase signal. SK-MEL-5 TRPM1-promoter luciferase, 24 h; % of positive control, neutral wells = 0. activation, % at 12.5 µM. hit rate 0.75% among 300,000. AID 588334;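 active = mean activation of at least 80% with every replicate also reaching 80%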
Wnt act – activators of Wnt/beta-catenin signaling. Wnt/beta-catenin reporter cell assay, activator, plate reader. activation, % at 9.35 µM. hit rate 1.2% among 300,000. AID 743398; in the data active = activation above about 30%, passing the limit was not always enough
esBAF inh – SWI/SNF esBAF complex inhibition; mouse ES cells, Bmi1-luciferase knock-in reporter, 24 h; 100% = twice the neutral-well signal; reporter increase, % at 12.5 µM; hit rate 2% among 350,000; AID 602393; in the data active = activation above about 40%;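 note: a rise in the Bmi1 reporter signal indicates esBAF inhibition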
N-glyco inh – N-linked glycosylation inhibition. D54 ERlucT glycosylation luciferase reporter, 24 h; percent of 100 nM tunicamycin response. reporter increase, % at 12.5 µM. hit rate 0.23% among 360,000. AID 588692;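 active = mean luciferase reporter signal, scaled so untreated is 0 and the glycosylation-blocking control 100, at or above a set limit in every replicate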;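 note: luciferase carries N-glycosylation sites so blocking glycosylation raises the light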
PvdQ inh – blocks Pseudomonas aeruginosa PvdQ acylase activity; purified PvdQ acylase, fluorescence plate reader; inhibition, % at 10 µM; hit rate 0.063% among 340,000; in the data active = inhibition above about 30%, passing the limit was not always enough
A number is an active result; i = inactive; ? = inconclusive; nt = not tested or not shown; + = active, no number.

SMILES	Vif imaging	MITF TRPM1 HTS	Wnt act	esBAF inh	N-glyco inh	PvdQ inh
N#CC(Sc1ccccn1)c1ccc(Cl)cc1 (stereo unspecified)	i	i	i	nt	i	47.8
c1ccc(-n2nnc(-c3cccnc3)n2)cc1	i	91	i	58	i	i
CC(/C=C/c1ccccc1)=N/NC(=O)c1cc([N+](=O)[O-])cc([N+](=O)[O-])c1	i	i	i	nt	i	i
COc1ccc(NC(=O)Nc2ccc(OC)cc2)cc1	i	i	nt	60	i	i
Cc1cc(/C=C2\NC(=S)N(C)C2=O)ccc1N1CCCC1	+	i	53	65	i	i
Cc1ccccc1C(=O)O/N=C(\N)c1ccccc1	i	i	i	i	i	i
O=C(O)C1=C[C@@H](c2ccc(C(F)(F)F)cc2)C[C@@H](OCCCCO)O1	i	i	i	i	i	i
c1ccc(CSc2nnc(NC3=NCCCCC3)s2)cc1	i	nt	nt	41	i	i
COC(=O)c1cnn(-c2cc(Oc3ccccc3)ncn2)c1N	i	i	nt	i	i	i
Cc1noc(C)c1NC(=O)Nc1ccc2c(c1)C(=O)N([C@H](C)CO)C[C@@H](C)[C@H](CN(C)Cc1ccc(C(=O)O)cc1)OCCCC[C@@H](C)O2	nt	nt	nt	i	nt	nt
CCc1cccc(C)c1NC(=O)COC(=O)Cn1c(C)csc1=O	i	i	i	nt	i	i
O=C(Nc1nnc(SCc2ccc(F)cc2)s1)C1=COCCO1	i	i	i	48	i	i
C[C@H](CO)N1C[C@H](C)[C@@H](CN(C)C(=O)C2CC2)Oc2cc(-c3cccc(F)c3)ccc2S1(=O)=O	nt	nt	nt	i	nt	nt
Cc1cc(C(=O)N(C)C2CCCCC2)no1	i	i	i	i	i	i
CCCN1[C@@H]2Cn3c(ccc(-c4cccc(OC)c4)c3=O)[C@H]1[C@@H](C(=O)NCC)[C@@H]2CO	nt	nt	nt	i	nt	nt
Cc1ccc(C(=O)N/C(=C\c2cccs2)C(=O)NCCc2c[nH]c3ccccc23)cc1	i	i	nt	nt	42	i
CC(=O)Nc1sc(C)c(C)c1C(=O)OCC(=O)Nc1cccc(C)c1	i	i	i	i	66.2	i
O=C(COc1ccc(S(=O)(=O)N2CCOCC2)cc1)NC1CC1	52	i	i	i	i	i
N#Cc1cc([N+](=O)[O-])ccc1Oc1cccc(/C=N/NC(=O)c2cccc(Cl)c2)c1	i	i	nt	i	i	63.0
O=C(N/N=C/c1ccco1)c1cc(-c2ccncc2)nc2ccccc12	nt	i	i	nt	28	i
COc1ccccc1-c1cnc2c(c1)C(=O)N([C@H](C)CO)C[C@H](C)[C@@H](CN(C)Cc1ccc(C(=O)O)cc1)O2	nt	nt	nt	i	nt	nt
O=C(NCc1ccco1)c1sc2cc(Cl)ccc2c1Cl	i	i	i	i	i	i
CC(C)CNC(=O)C(=O)NC1CCCC1	nt	i	nt	i	i	i
Cc1cc(C(=O)Cn2nnc3ccccc3c2=O)c(C)n1Cc1cccs1	i	nt	35.1	i	i	i
C[C@@H]1CN([C@@H](C)CO)C(=O)c2cccc(NC(=O)c3cnccn3)c2O[C@@H]1CN(C)S(=O)(=O)c1cccs1	nt	nt	nt	i	nt	nt
SMILES	Vif imaging	MITF TRPM1 HTS	Wnt act	esBAF inh	N-glyco inh	PvdQ inh
N/C(=N\OC(=O)c1ccccc1Br)c1ccc([N+](=O)[O-])cc1	i	nt	i	50	i	i
CNC(C)C#Cc1ccc2c(=O)c3ccccc3oc2c1 (stereo unspecified)	i	i	37.9	50.8	i	i
C=CCn1c(-c2ccccc2)c[nH]c1=S	i	i	43	64	i	i
COc1ccccc1OCCCOc1ccc(C)cc1Br	i	?	nt	nt	i	i
CCOC(=O)N1CCN(c2ccc(C(C)=O)cc2F)CC1	i	i	i	i	i	i
CC(C)(C)OC(=O)[C@H](Cc1ccccc1)NC(=O)c1nc[nH]c1C(=O)N1CCc2ccccc2C1	i	i	i	i	32.7	i
Cc1ccc(C(=O)Nc2ccc(N3CCCCC3)cc2)cc1	i	106	?	i	i	i
COc1ccc(Nc2nc(-c3cccs3)cs2)c(OC)c1	i	nt	nt	53	i	i
COc1ccc(NC(=O)N(C)C[C@@H]2Oc3ccc(NS(=O)(=O)c4ccc(C)cc4)cc3CC(=O)N([C@@H](C)CO)C[C@@H]2C)cc1	nt	nt	nt	i	nt	nt
O=C(NCC1CC1)[C@@H]1[C@@H](CO)[C@@H]2Cn3c(ccc(-c4ccc(F)cc4)c3=O)[C@H]1N2	nt	nt	nt	i	nt	nt
O=C(Nc1ccc(CN2CCOCC2)cc1)c1cc2ccccc2o1	i	105	nt	i	i	i
Cn1c(C(=O)Nc2ccccc2)cc2sccc21	i	i	51	i	i	i
COc1cc2c(cc1NC(=O)CSc1ccccn1)oc1ccccc12	i	95	nt	49	i	i
O=C(N[C@@H]1CC[C@H](CCn2cc(-c3cccnc3)nn2)O[C@@H]1CO)c1ccccc1F	nt	nt	nt	i	nt	nt
